According to PubChem BioAssay (NCATS):
Several values for one entry are separate records, joined by “and”; a condition that tells them apart may be missing. Equal values may be shown once. Inconclusive results are not listed. Activity calls are given as the source filed them. Calls come from the whole dose curve; as a rule, active = well fitted curve in the direction sought with a large enough effect; inconclusive = small, poorly fitted or top-dose-only effect, or another doubt; inactive = no such curve, though single readings can be large; an effect the other way counts as inactive or inconclusive. Where a SMILES comes first, the peptide text is derived from it. [ ]: non-standard residue; d: D form. pGlu = O=C1CC[C@@H](C(=O)O)N1

Experiments:
[1] = molecular target: Cytochrome P450 3A7 (Homo sapiens) (UniProt P24462); assay: Cytochrome P450 family 3 subfamily A member 7 (CYP3A7) small molecule antagonists: luciferase biochemical qHTS assay (AID 1963596); note: % is set by controls: 0 for no effect and ±100 for the full control effect; nearly all actives have a fitted effect of over 40% in size
In short: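 Enzyme-substrate mix + cpd (DMSO), 10 min RT; + NADPH regen system, 1 h RT; + luciferin detection reagent, 20 min RT; luminescence read. Proluciferin substrate, P450-Glo format, 1536-well qHTS.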

[2] = Viability qHTS for spleen associated tyrosine kinase inhibitor (SYKi) naive MV4-11 cells (AID 1963823); note: nearly all actives have a fitted effect of over 40% in size; note: potency is the fitted concentration of half-maximal effect
In short: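 Luminescence from CellTiter-Glo, developed 10 min at room temperature, gave viability of MV4-11 cells never exposed to SYK inhibitor. Cells (500/well) had been incubated with compounds for 72 hr under standard culture conditions.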

[3] = Viability qHTS for spleen associated tyrosine kinase inhibitor (SYKi) drug resistant MV4-11 cells (AID 1963824); note: nearly all actives have a fitted effect of over 35% in size; note: potency is the fitted concentration of half-maximal effect
In short: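 SYK inhibitor-resistant MV4-11 AML cells, 500 per well, added to predispensed compounds and incubated 72 hr at 37 C, 5% CO2. Viability measured by CellTiter-Glo luminescence after 10 min at room temperature.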

[4] = Cellular viability qHTS for adrenocortical cancer (ACC) cell line SW-13 (AID 1963989); conditions: SW-13 ACC cells viability, CellTiter-Glo, 48 h; activity (max response): hits give low values; note: nearly all actives have a fitted effect of over 65% in size; note: potency is the fitted concentration of half-maximal effect;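 for activity (max response): cells grown in serum-free medium with ITS supplement; % is set by controls: 0 for no effect and ±100 for the full control effect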
In short: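 Viability was read as CellTiter-Glo luminescence after 48 h compound treatment (up to 46 uM final) of SW-13 cells grown serum-free; titration curves were fit with a four-parameter logistic model to give IC50 and efficacy.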

[5] = Quantitative highthroughput screen to assess conditional lethalithy of P12 Ichikawa cells grown in RPMI1640 with untreated serum (RPMI+s) (AID 1963881); conditions: Potency: viability; note: potency is the fitted concentration of half-maximal effect; nearly all actives have a fitted effect of over 35% in size
In short: (§1)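 Each medium arm—HPLM with 10% dialyzed FBS, or RPMI1640 with 5 mM glucose and 10% untreated or dialyzed FBS—was screened against an 11-point, 3-fold compound titration for 48 h at 37 °C, with CellTiter-Glo luminescence as endpoint.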

[6] = Quantitative highthroughput screen to assess conditional lethalithy of SEM cells grown in Human Plasma-Like Medium with dialyzed fetal bovine serum (HPLM+ds) (AID 1963882); note: nearly all actives have a fitted effect of over 35% in size; note: potency is the fitted concentration of half-maximal effect; for Viability: series mostly up to about 46 µM
In short: as §1

[7] = Quantitative highthroughput screen to assess conditional lethalithy of SEM cells grown in RPMI1640 with unreated serum (RPMI+s) (AID 1963883); note: nearly all actives have a fitted effect of over 35% in size; note: potency is the fitted concentration of half-maximal effect;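 for Viability: 100% = DMSO wells and 0% = empty wells without cells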
In short: as §1

[8] = Quantitative highthroughput screen to assess conditional lethalithy of SEM cells grown in RPMI1640 with dialyzed fetal bovine serum (RPMI+ds) (AID 1963884); note: nearly all actives have a fitted effect of over 35% in size; note: potency is the fitted concentration of half-maximal effect;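 for Viability: series mostly up to about 46 µM; 100% = DMSO control wells and 0% = empty wells without cells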
In short: as §1

[9] = Cellular viability qHTS for adrenocortical cancer (ACC) cell line NCI-H295R (AID 1963990); note: nearly all actives have a fitted effect of over 60% in size; note: potency is the fitted concentration of half-maximal effect
In short: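 CellTiter-Glo ATP luminescence, read 48 h after compound addition, measured viability of NCI-H295R adrenocortical cells grown serum-free with ITS. Final concentrations spanned up to 46 uM. Data normalized to DMSO and doxorubicin, fitted for IC50 and maximal response.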

Cytochrome P450 3A7 (Homo sapiens), sequence (P24462 whole entry, looked up): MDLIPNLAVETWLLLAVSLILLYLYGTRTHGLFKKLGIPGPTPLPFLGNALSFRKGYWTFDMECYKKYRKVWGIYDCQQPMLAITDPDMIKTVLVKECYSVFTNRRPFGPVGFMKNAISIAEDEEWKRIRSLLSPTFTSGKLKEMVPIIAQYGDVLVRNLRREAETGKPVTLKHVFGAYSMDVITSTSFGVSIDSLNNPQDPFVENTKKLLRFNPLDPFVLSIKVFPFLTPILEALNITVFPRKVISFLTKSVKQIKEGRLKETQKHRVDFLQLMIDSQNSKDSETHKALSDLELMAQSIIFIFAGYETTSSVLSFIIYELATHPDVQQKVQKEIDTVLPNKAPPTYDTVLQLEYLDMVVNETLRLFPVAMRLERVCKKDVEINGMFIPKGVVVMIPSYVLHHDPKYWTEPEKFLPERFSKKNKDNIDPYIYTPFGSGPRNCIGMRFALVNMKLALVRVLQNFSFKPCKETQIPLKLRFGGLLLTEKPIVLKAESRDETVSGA

CCOCCn1c(C2CCN(CCc3ccc(C(C)(C)C(=O)O)cc3)CC2)nc2ccccc21
inactive: Potency [1] | Potency [2] | Potency [3] | activity (max response) [4] 2.01%

CCC(=O)Nc1cccc(Oc2nc(Nc3ccc(N4CCN(C)CC4)cc3OC)ncc2Cl)c1
active: Potency [2] 1.64 µM and 2.35 µM | Potency [3] 2.91 µM and 2.35 µM
inactive: Potency [1] | activity (max response) [4] -16.6%

C[C@H](Nc1ncnc2nc[nH]c12)c1cc2cccc(Cl)c2c(=O)n1-c1ccccc1
active: Potency [2] 11.8 µM | Potency [3] 5.8 µM and 6.61 µM
inactive: Potency [1] | activity (max response) [4] -1.12%

CC(C)(C)NCC(O)c1ccc(O)c(CO)c1 (stereo not drawn)
inactive: Potency [1] | Potency [2] | Potency [3] | Potency [6] | Potency [7] | Potency [8] | activity (max response) [4] 0.289% and -0.385% | Potency [9]
active: Potency [5] 4.18 µM

CC(=O)N/N=C/c1ccc([N+](=O)[O-])o1
active: Potency [2] 18.8 µM | Potency [3] 23700 nM
inactive: Potency [1] | activity (max response) [4] 2.1%

COc1cccc(OC)c1C(=O)N[C@@H]1C(=O)N2[C@@H]1SC(C)(C)[C@@H]2C(=O)O
inactive: Potency [1] | Potency [2] | Potency [3] | activity (max response) [4] 11.1%

O=c1[nH]c(=O)n([C@H]2C[C@H](O)[C@@H](CO)O2)cc1F
inactive: Potency [1]
active: Potency [2] 29.9 nM and 83.3 nM | Potency [3] 105 nM | Potency [4] 3.66 µM and 3.55 µM

CCCc1ncc(C[n+]2ccccc2C)c(N)n1
inactive: Potency [1] | Potency [2] | Potency [3] | activity (max response) [4] -17.3%

CCNC(=O)[C@@H]1CCCN1C(=O)[C@H](CCCN=C(N)N)NC(=O)[C@H](CC(C)C)NC(=O)CNC(=O)[C@H](Cc1ccc(O)cc1)NC(=O)[C@H](CO)NC(=O)[C@H](Cc1c[nH]c2ccccc12)NC(=O)[C@H](Cc1cnc[nH]1)NC(=O)[C@@H]1CCC(=O)N1 ([pGlu]HWSYGLRP-NHEt)
inactive: Potency [1] | Potency [3] | activity (max response) [4] 7.58%
active: Potency [2] 13.3 µM

COC(=O)Nc1nc2ccc(Sc3ccccc3)cc2[nH]1
active: Potency [2] 0.372 µM | Potency [3] 417 nM | Potency [7] 2.35 µM | Potency [8] 2.96 µM | Potency [4] 184 nM and 316 nM | Potency [9] 130 nM and 316 nM
inactive: Potency [1]

OCCCc1ccccc1
inactive: Potency [1] | Potency [2] | Potency [3] | activity (max response) [4] 4.32%

COc1cnc(NS(=O)(=O)c2ccc(N)cc2)nc1
inactive: Potency [1] | Potency [3] | Potency [6] | Potency [7] | Potency [8] | activity (max response) [4] 10.3%
active: Potency [2] 0.0012 µM

Cc1cc(C2CCCCC2)n(O)c(=O)c1
inactive: Potency [1]
active: Potency [2] 2.31 µM and 4.68 µM | Potency [3] 2.59 µM and 3.35 µM and 3.72 µM | Potency [6] 13.2 µM | Potency [7] 11.8 µM | Potency [8] 13.2 µM | Potency [4] 1.3 µM and 25.1 µM | Potency [9] 2 µM

COc1ccccc1N1CCN(CCCNc2cc(=O)n(C)c(=O)n2C)CC1
inactive: Potency [1] | Potency [2] | Potency [3] | activity (max response) [4] 2.85%

CC(C(=O)O)c1ccc(CC2CCCC2=O)cc1 (stereo not drawn)
inactive: Potency [1] | Potency [2] | Potency [3] | activity (max response) [4] 7.96%

[Cl][In]([Cl])[Cl]
inactive: Potency [1] | Potency [2] | Potency [3]
active: Potency [4] 35.5 µM

COC(=O)/C=C\C(=O)OC
inactive: Potency [1] | Potency [2] | Potency [3] | activity (max response) [4] 9.62% | Potency [9]

Cn1cc(-c2ccc3c(c2)CCN3C(=O)Cc2cccc(C(F)(F)F)c2)c2c(N)ncnc21
active: Potency [2] 0.731 µM | Potency [3] 2.06 µM and 4.68 µM
inactive: Potency [1] | activity (max response) [4] -1.75%

C[C@@H](O)[C@H]1C(=O)N2C(C(=O)O)=C(S[C@@H]3CN[C@H](C(=O)N(C)C)C3)[C@H](C)[C@H]12
inactive: Potency [1] | Potency [2] | Potency [3] | activity (max response) [4] 7.3% and 9.96% | Potency [9]

CC[C@H](C)[C@H](N)C(=O)O
inactive: Potency [1] | Potency [2] | Potency [3] | activity (max response) [4] 4.01% | Potency [9]

O=C(O)/C=C/c1ccc(Cn2ccnc2)cc1
inactive: Potency [1] | Potency [2] | Potency [3] | activity (max response) [4] 7.34% and 4.34% | Potency [9]

C[C@H]1CN(C[C@H](Cc2ccccc2)C(=O)NCC(=O)O)CC[C@@]1(C)c1cccc(O)c1
inactive: Potency [1] | Potency [2] | Potency [3] | activity (max response) [4] 8.76% | Potency [9]

OC[C@@H](O)[C@@H](O[C@@H]1O[C@H](CO)[C@H](O)[C@H](O)[C@H]1O)[C@H](O)[C@@H](O)CO
inactive: Potency [1] | Potency [2] | Potency [3] | activity (max response) [4] 1.27% | Potency [9]

CN(C)CCOC(C)(c1ccccc1)c1ccccn1 (stereo not drawn)
inactive: Potency [1] | Potency [2] | Potency [3] | activity (max response) [4] 14.2% | Potency [9]

Cc1cc2c(cc1CC(=O)c1sccc1S(=O)(=O)Nc1onc(C)c1Cl)OCO2
inactive: Potency [1] | Potency [2] | Potency [3] | activity (max response) [4] 2.25% and -17.1% | Potency [9]
